# Laboratory results taken from the supplement of paper PMC6555819.
# Legend:
# Test in all cases: PBM binding z-score (relative to random genomic background probes); higher = stronger binding; sequences stand for … in GC…GCGATTGACAGCGTAGAATGAAGG
# [1] = system: RARb homodimer (NR concentration 270 nM)
# Method in brief: (§1)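 Probes were double-stranded and carried 34-nt variable regions with direct-repeat seeds, single-nucleotide variants, half-site ablations and random human genomic background sequences, printed on custom Agilent 4×180K protein-binding microarrays. Arrays were incubated 1 h with ligand-free nuclear receptor dimers in PBS pH 7.4, 2% milk, 0.02% Triton X-100, 1 mM DTT, 0.2 mg/mL BSA and 0.4 mg/ml salmon testes DNA. Antibodies against each partner (one per run) detected binding, and scanned fluorescence was regression-normalized. Binding z-scores use the random background probes as reference.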
# [2] = system: RARg:RXRa (NR concentration 270 nM, RXRa partner concentration 90 nM)
# Method in brief: as §1
# [3] = system: RARg homodimer (NR concentration 270 nM)
# Method in brief: as §1
# [4] = system: RXRa DBDmut IVT, anti-RXR (DBD mutation: RXRa K156A/R161A, NR concentration 90 nM)
# Method in brief: as §1
# [5] = system: RXRa homodimer (NR concentration 180 nM)
# Method in brief: as §1
# [6] = system: THRa:RXRa (NR concentration 90 nM, RXRa partner concentration 90 nM)
# Method in brief: as §1
# [7] = system: THRa homodimer (NR concentration 90 nM)
# Method in brief: as §1
# [8] = system: VDR homodimer (NR concentration 270 nM)
# Method in brief: as §1
Sequence,PBM binding z-score [1],PBM binding z-score [2],PBM binding z-score [3],PBM binding z-score [4],PBM binding z-score [5],PBM binding z-score [6],PBM binding z-score [7],PBM binding z-score [8]
TCTTGTAGATCAAGGGTTAAGAAAGCCGAAGCCT,0.274,0.818,0.191,0.293,1.64,0.516,-0.93,-0.218
TCTATTAGTTGATTAGGCCAACCGAAACAGCGGA,0.54,0.339,0.554,1.35,0.635,0.691,0.713,0.253
ATCGAAAGGTCGACGAGGTGAGTGTACACCGTTT,3.22,4.45,4.1,1.71,4.92,3.71,1.21,1.52
CGTCCAAGGTCAAAGGTCGGTGAAGAGATGACGG,4.52,7.18,6.2,3.85,8.84,4.24,2.17,2.78
CCTACTGGGCCTCGAAAGGTCATTGATTCAGTGA,4.35,4.09,3.27,0.125,4.83,3.14,0.721,1.43
ATCTCTAGGTAAAGTACAGTGAAAGATCGATAGA,0.302,0.498,0.733,0.55,0.366,0.609,0.162,0.488
CGAACTAGGTCATCCAGGACAATGAATACATTGA,2.68,3.81,4.59,2.36,2.73,3.81,2.22,2.27
AGAACGAGGGCAATGAGTAGATAGCACGGGTGGC,0.9,1.33,1.4,1.67,1.14,0.671,-0.3,0.678
GCTTGTACATCAAGGTTAAGAAAGACTAAGCTAA,0.275,0.435,0.375,-0.122,0.599,0.997,-0.187,-0.281
AGAATGAGGTTATTAATATCAGGGAATTGCGGTC,0.652,1.03,0.749,1.73,1.62,2.05,0.737,1.2
TCTGCTAGGTCAGTTTGTCAGCTAACGAGCTGCC,1.74,1.84,2.44,0.8,0.666,0.996,0.0715,-0.975
TCTCGGAGGACACGAAGGTCAGAACTTTCCAGAG,3.24,2.59,3.24,1.26,1.51,2.69,1.15,1.45
GCTGCTAGGTCCACTGATGGTCAGCTAAAGCTCG,0.602,-0.251,-0.0766,0.741,-0.741,-0.256,-0.767,-0.434
TCGAGTAGCTTACCAATGGGGCATTCAGCTTTCT,-0.454,-0.745,-0.826,0.345,-0.307,-1.44,-0.855,-0.692
TCTGCTAGGTTAGTTGGTCAGCTAACGAGCTGCC,-0.0655,0.00476,-0.189,-0.0929,-0.323,-0.551,-1.24,-1.15
AGACTGAGGTTAAGATCAGGGAAACAGAATACAT,0.774,2.09,1.38,0.593,2.21,2.35,0.489,0.3
TGAATGAGGTTATAAGATCAGGCAACGTTGCAAA,0.151,1.57,0.908,0.405,2.11,1.85,0.127,0.105
TTATATAGGTAAACAGGTGAAAGTCCGTAAGTTA,0.827,0.632,0.572,0.156,0.949,0.802,0.282,0.242
GGAACGAGGGGAAAGTTGATAGCATCTGTCGACG,0.0344,0.0991,0.188,0.287,0.258,0.0347,-0.259,-0.402
TCTCGGAGGACACGAAAGGTCAGAGATCGACATC,4.63,5.05,5.73,1.17,4.6,3.87,1.53,1.12

Sequence,PBM binding z-score [1],PBM binding z-score [2],PBM binding z-score [3],PBM binding z-score [4],PBM binding z-score [5],PBM binding z-score [6],PBM binding z-score [7],PBM binding z-score [8]
TCTTGTAGATCAACAGGAGGTTCAGAAAGATCGA,-0.296,0.00148,-0.0996,0.388,0.331,0.0407,-1,0.524
AGTATGAGGTTACCAAAGATCAGGGAAACGCTTG,1.09,2.17,1.83,0.98,2.63,2.87,0.98,0.48
CCGACTGGGGCATAAGGATACCATAAGCCAGCCC,-0.129,-0.00817,0.301,-0.682,0.0556,0.92,0.5,-0.401
TAGCCTAGGTCAGGTCGGGCCAGTATACGCTATA,2.67,2.95,4.12,-0.81,1.62,3.92,0.761,0.0294
CGAACTATGTCAGAACAGGACAGTGAAGGATGAT,0.293,0.443,0.879,-0.123,0.167,0.953,-0.106,0.0831
TATACAGGGTCATAGGCCAGAGTACGAATGTCGA,3.08,5.43,4.72,2.94,6.27,3.5,0.758,3.52
GCTGCTAGGTCAGTTTGGTCAGCTAACGGGTACG,2.43,2.29,3.29,0.863,0.8,1.36,0.147,0.564
CCGACCGGGGCAGAAAGGTTACCATACCATCCGG,2.41,2.1,1.87,-0.807,1.89,1.53,-0.148,0.0914
TCTGCTAGGTCAGTTGGTCAGTTAACGAGCTGCC,2.57,2.69,3.81,0.618,0.575,1.34,0.247,-0.347
ATCTCTAGGTAACAAGTTCAGTGTAAGAGAGGAC,1.94,1.5,1.49,1.15,0.874,1.8,0.989,2.99
GCTATTAGTTGAAAGGGCAATCGAATGATTCTCG,1.55,0.91,0.806,0.718,1.12,0.487,-0.359,0.123
ATCTCTAGGTAAAGATACTTCAGTGAATGCAAAT,-0.416,0.491,0.669,-0.0244,0.385,0.398,0.038,0.371
GATACAGGGTCAAGGCCAGCGTACGCGTATTGAT,3.63,5.27,4.55,2.14,5.61,3.53,1.43,1.31
GCTGCTAGGTCAACTTATGGTCAGCTAAAGCTCG,3.76,5.26,5.44,1.75,3.1,3.33,1.45,0.364
CCGACTGGGCCACGAAAGGTCATTGATTCAGTGA,4.83,4.59,4.35,0.758,4.99,3.87,0.668,1.78
CCTCGGAGCACAGAAGGTCAGAGCTGTCCGCTTT,3.08,2.63,2.37,0.0874,2.3,3.13,-0.478,-0.376
AGAATGAGGTAATACGTAGATCAGGGAAGAAAGT,-0.0706,0.35,0.314,-0.0157,0.428,1.39,0.304,-0.472
GCGGACAGGTGAAACGCAGGTAACTCAGGGTGGC,0.239,1.13,0.717,-0.341,0.426,1.41,-0.55,-0.834
CCTACTGGGCCATCAGGTCATTGACATCAACGTT,2.72,1.97,2.1,0.333,1.81,3.22,3.14,1.41
ATCTCTAGGTAAAGTTCAGAGAAAGATCGATAGA,2.23,2.13,2.6,1.45,1.42,1.13,-0.103,2.03

Sequence,PBM binding z-score [1],PBM binding z-score [2],PBM binding z-score [3],PBM binding z-score [4],PBM binding z-score [5],PBM binding z-score [6],PBM binding z-score [7],PBM binding z-score [8]
ATTTCTAGGTAAAGTTCAGTGAAAGATCGATAGA,2.55,2.02,2.7,1.59,1.44,1.48,0.574,2.39
CGTCCAAGGTCAATGCTGGGTCAGTGAAAGCATT,4.74,7.34,6.47,3.12,4.97,4.28,2.52,2.62
CCTATTGGGCCAAAGGTCATTGATTCCAATGCTC,4.43,5.85,4.73,1.62,6.7,3.29,0.647,2.85
GGAACGAGGGCCTTCGAGTTGATAGCATGGCGAT,-1.03,-0.45,-0.368,0.207,-0.125,0.262,-1.24,-0.335
TCTTGTAGATCAGCAGATTAAGAAAGCTGGCCAA,-0.767,-0.275,-0.543,0.615,-0.121,-0.329,-0.892,-0.178
CAAACTAGGCCACCGGAAGGTCAAAGTCCGCATG,4.21,4.82,4.07,0.796,4.1,2.93,1.18,2.29
TCTTGTAGATCTACAGGAGGTTAAGAAAGATCGA,-0.0502,0.199,0.133,0.107,0.709,0.534,-0.449,-0.594
TATACAGGGTCAATGGCCAGAGTACGAATGTCGA,3.21,5,4.73,2.43,5.41,3.22,0.631,2.79
GCTAGCACGCCATTTGGGTCACTCAATGACGGGC,1.32,0.76,0.779,-0.343,0.832,1.5,0.413,-0.357
CCGAGTGGGGCAGAAAGGTTACCATACCATCCGG,2.09,1.63,1.23,-0.568,1.76,0.899,-0.05,0.0724
CCTTACCGGTCACTCCAGGTTATAGCATCGGAGT,2.64,2.41,3.52,0.359,0.865,3.88,1.32,0.951
CAAACTAGTTCACCGGAAGGTCAAAGTCCGCATG,4.92,6.9,4.99,2.8,4.73,3.73,1.72,3.2
AATACAGGGTCATCGTAGGGCAGAGTACGCACAG,3.67,6.04,5.73,3.64,7.22,4.59,1.42,3.02
GCGACTGGAGCATCAGCAGGTTACCATAACTTAA,-0.0503,-0.127,-0.161,-0.526,0.0977,0.179,-0.37,-0.639
CCTACTGGGCCAAAGGTCATTTATTCCAATGCTC,4.42,5.3,4.03,1.55,6.1,3.27,0.735,3.04
AGAATGAGGTTAAGATCAGTGAAACAGAATACAT,0.841,2.07,1.34,0.64,2.31,2.31,0.766,0.283
GCTCGGATGACAAGGTCAGAGCTTTGTCCGTAGA,2.57,2.42,2.02,0.22,2.15,2.5,1.09,0.292
ACTTACGGGTTAACGAGGTTATAGCACGCGTATA,1.62,2.26,1.43,1.02,3.01,3.09,0.992,1.96
